Assay results taken from PubChem BioAssay (NCI).
This is part of a sample that, as a whole, favours compounds with a hit. Of some 79,000 tested, about 15% had one in any assay. The source made the active and inactive calls. No stated cut-off is given here; in the data, active means growth inhibition above about 70%; inactive means the rest.

Key:
[1] = NCI Yeast Anticancer Drug Screen. Data for the wt2 strain (AID 169);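 further: 0% = growth of vehicle-treated yeast cultures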; conditions: S. cerevisiae wt2 strain growth inhibition, hits give high values
Method in brief: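 Yeast cells were exposed to test compounds, and growth inhibition was measured relative to vehicle-treated controls.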

[2] = NCI Yeast Anticancer Drug Screen. Data for the mlh1 strain (AID 171);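 further: 0% = growth of vehicle-treated control cultures of the same strain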; conditions: S. cerevisiae mlh1 strain growth inhibition, hits give high values
Method in brief: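 Yeast carrying a defined genetic alteration in DNA damage repair or cell cycle control were exposed to test compounds. Growth inhibition was measured relative to vehicle-treated controls.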

[3] = NCI Yeast Anticancer Drug Screen. Data for the sgs1 strain (AID 173);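 further: 0% = growth of vehicle-only control cultures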; conditions: S. cerevisiae sgs1 mutant, hits give high values
Method in brief: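 Yeast mutant strains carrying defined defects in DNA damage repair or cell cycle control were exposed to test compounds. Growth inhibition was scored against vehicle-treated controls.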

[4] = NCI Yeast Anticancer Drug Screen. Data for the mlh1 rad18 strain (AID 175); conditions: S. cerevisiae mlh1 rad18 strain growth inhibition, hits give high values
Method in brief: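 Growth inhibition of the yeast strain was measured after compound exposure and expressed relative to vehicle-treated controls. The strain carries defined defects in DNA damage repair.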

[5] = NCI Yeast Anticancer Drug Screen. Data for the rad18 strain (AID 177); conditions: S. cerevisiae rad18 mutant growth inhibition, hits give high values
Method in brief: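 Yeast carrying a defined DNA damage repair alteration were exposed to compounds. Growth inhibition was expressed relative to vehicle-treated controls.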

[6] = NCI Yeast Anticancer Drug Screen. Data for the rad52 strain (AID 147);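 further: 0% = growth of vehicle-treated control cultures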; conditions: S. cerevisiae rad52 mutant growth inhibition, hits give high values
Method in brief: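 Yeast strain carrying a DNA damage repair alteration was exposed to test compounds. Growth inhibition was measured relative to vehicle-treated controls.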

[7] = NCI Yeast Anticancer Drug Screen. Data for the wt1 strain (AID 149);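 further: 0% = growth of vehicle-treated wt1 cultures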; conditions: S. cerevisiae wt1 strain (SPY 50644) growth inhibition, hits give high values
Method in brief: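 Using yeast strain wt1, compound-induced growth inhibition was determined against vehicle-treated cultures.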

[8] = NCI Yeast Anticancer Drug Screen. Data for the rad50EPP+ strain (AID 151);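 further: 0% = growth of vehicle-treated control cultures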; conditions: S. cerevisiae rad50 mutant strain, hits give high values
Method in brief: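 Yeast strain carrying rad50 alteration (rad50EPP+) exposed to compounds; growth inhibition measured relative to vehicle-treated controls.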

[9] = NCI Yeast Anticancer Drug Screen. Data for the mgt1 strain (AID 153); conditions: S. cerevisiae mgt1 mutant growth inhibition, hits give high values
Method in brief: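 Yeast mgt1 strain (DNA repair/cell-cycle alteration panel) exposed to compounds; growth inhibition measured relative to vehicle-treated controls.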

[10] = NCI Yeast Anticancer Drug Screen. Data for the rad50 strain (AID 155);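 further: 0% = growth of vehicle-only cultures of the same strain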; conditions: S. cerevisiae rad50 strain growth inhibition, hits give high values
Method in brief: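 Relative growth inhibition (compound vs vehicle) was measured in yeast with a defined repair-gene alteration.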

[11] = NCI Yeast Anticancer Drug Screen. Data for the mec2-1 strain (AID 157); conditions: S. cerevisiae mec2-1 strain, hits give high values
Method in brief: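 mec2-1 yeast strain, carrying an alteration in DNA damage repair or cell cycle control, was exposed to compounds; growth inhibition was measured relative to vehicle-treated controls.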

[12] = NCI Yeast Anticancer Drug Screen. Data for the rad14 strain (AID 159);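 further: 0% = growth of vehicle-treated control cultures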; conditions: S. cerevisiae rad14 strain growth inhibition, hits give high values
Method in brief: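 Screen for anticancer potential: a yeast strain altered in DNA damage repair is grown with compound, and reduced growth is quantified against vehicle controls.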

[13] = NCI Yeast Anticancer Drug Screen. Data for the sgs1 mgt1 strain (AID 161);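 further: 0% = growth of cultures given vehicle only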; conditions: S. cerevisiae sgs1 mgt1 strain, hits give high values
Method in brief: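 Growth of a repair-deficient yeast mutant was monitored after compound treatment and expressed as inhibition relative to vehicle-treated cultures.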

[14] = NCI Yeast Anticancer Drug Screen. Data for the CLN2oe strain (AID 163);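 further: 0% = growth of vehicle-only control cultures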; conditions: S. cerevisiae CLN2oe strain, hits give high values
Method in brief: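 Yeast cells carrying a defined cell-cycle control alteration were exposed to test compounds. Growth inhibition was scored against vehicle-treated control cultures.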

[15] = NCI Yeast Anticancer Drug Screen. Data for the cln2 rad14 strain (AID 165);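 further: 0% = growth equal to vehicle treated cultures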; conditions: S. cerevisiae cln2 rad14 strain, hits give high values
Method in brief: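 Yeast carrying cln2 and rad14 alterations (cell cycle control and DNA damage repair) were exposed to compounds. Growth inhibition was measured against vehicle-treated controls.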

[16] = NCI Yeast Anticancer Drug Screen. Data for the bub3 strain (AID 167); conditions: S. cerevisiae bub3 mutant strain, hits give high values
Method in brief: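 Screening used yeast with an engineered genetic alteration affecting cell cycle control. Compound-exposed cultures were compared with vehicle cultures, and reduced growth was taken as inhibition.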

[17] = at 5.0 µM (retest, dose inferred, filed as 0.5)
[18] = at 50.0 µM (retest, dose inferred, filed as 5.0)

Measured: growth inhibition

CCCCCCCCCCCCCCCCOP(=O)(O)OCC(N)C(=O)O (stereo unspecified)
active: [2]; at 33.0 µM 97% | [2]; at 100.0 µM 97% | [3]; at 33.0 µM 98% | [3]; at 100.0 µM 98% | [4]; [18] 99% | [4]; at 50.0 µM 98.2% | [5]; at 33.0 µM 97% | [5]; at 100.0 µM 97%
inactive: [1]; at 1.2 µM -17% | [1]; at 3.7 µM -22% | [1]; at 11.0 µM -22% | [1]; at 33.0 µM -22% | [1]; at 100.0 µM 48% | [2]; at 1.2 µM -23% | [2]; at 3.7 µM -11% | [2]; at 11.0 µM 53% | [3]; at 1.2 µM 14% | [3]; at 3.7 µM 1% | [3]; at 11.0 µM 51% | [4]; [17] -26% | [5]; at 1.2 µM -25% | [5]; at 3.7 µM -11% | [5]; at 11.0 µM 40%

O=[N+]([O-])c1cc(S(=O)(=O)Nc2ccccc2)ccc1Nc1ccccc1
inactive: [6]; at 1.2 µM 0% | [6]; at 3.7 µM 13% | [7]; at 1.2 µM -16% | [7]; at 3.7 µM -19% | [8]; at 1.2 µM 2% | [8]; at 3.7 µM 2% | [8]; at 11.0 µM 23% | [8]; at 33.0 µM 19% | [8]; at 100.0 µM 3% | [9]; at 1.2 µM -18% | [9]; at 3.7 µM 11% | [10]; at 1.2 µM 11% | [10]; at 3.7 µM 28% | [10]; [17] 51% | [11]; at 1.2 µM 18% | [11]; at 3.7 µM 19% | [11]; [17] 39% | [12]; at 1.2 µM -26% | [12]; at 3.7 µM -29% | [13]; [17] 2% | [14]; at 1.2 µM 14% | [14]; at 3.7 µM -1% | [15]; [17] 68% | [16]; at 1.2 µM 15% | [16]; at 3.7 µM 40% | [16]; [17] -7% | [1]; at 1.2 µM -28% | [1]; at 3.7 µM -18% | [2]; at 1.2 µM -26% | [2]; at 3.7 µM -15% | [3]; at 1.2 µM 0% | [3]; at 3.7 µM -8% | [4]; [17] 33% | [5]; at 1.2 µM -3% | [5]; at 3.7 µM 18%
active: [6]; at 11.0 µM 95% | [6]; at 33.0 µM 91% | [6]; at 100.0 µM 76% | [7]; at 11.0 µM 94% | [7]; at 33.0 µM 91% | [7]; at 100.0 µM 81% | [9]; at 11.0 µM 89% | [9]; at 33.0 µM 92% | [9]; at 100.0 µM 82% | [10]; at 11.0 µM 93% | [10]; at 33.0 µM 89% | [10]; [18] 94% | [10]; at 50.0 µM 80% | [10]; at 100.0 µM 75% | [11]; at 11.0 µM 93% | [11]; at 33.0 µM 89% | [11]; [18] 96% | [11]; at 50.0 µM 81.2% | [11]; at 100.0 µM 78% | [12]; at 11.0 µM 89% | [12]; at 33.0 µM 89% | [12]; at 100.0 µM 77% | [13]; [18] 91% | [13]; at 50.0 µM 85.5% | [14]; at 11.0 µM 94% | [14]; at 33.0 µM 89% | [14]; at 100.0 µM 76% | [15]; [18] 91% | [15]; at 50.0 µM 80.2% | [16]; at 11.0 µM 94% | [16]; at 33.0 µM 91% | [16]; [18] 86% | [16]; at 50.0 µM 76.2% | [16]; at 100.0 µM 76% | [1]; at 11.0 µM 92% | [1]; at 33.0 µM 92% | [1]; at 100.0 µM 83% | [2]; at 11.0 µM 90% | [2]; at 33.0 µM 91% | [2]; at 100.0 µM 79% | [3]; at 11.0 µM 91% | [3]; at 33.0 µM 91% | [3]; at 100.0 µM 83% | [4]; [18] 98% | [4]; at 50.0 µM 77.7% | [5]; at 11.0 µM 95% | [5]; at 33.0 µM 91% | [5]; at 100.0 µM 79%
